By AC50 is commonly meant the concentration giving half of the maximal activity seen.

Several values for one entry are separate records, joined by “and”; a condition that tells them apart may be missing. Equal values may be shown once. Records with an inconclusive call do not appear. Activity calls are given as the source filed them. How the source made its calls: active means hit-call score of the fitted dose curve at least 0.9, where 1 is the maximum; inconclusive means response in the unintended direction; inactive means score below 0.9.

Chain of Steroid hormone receptor ERR1 (Homo sapiens) (P11474 whole entry, looked up, the tested form may be a part): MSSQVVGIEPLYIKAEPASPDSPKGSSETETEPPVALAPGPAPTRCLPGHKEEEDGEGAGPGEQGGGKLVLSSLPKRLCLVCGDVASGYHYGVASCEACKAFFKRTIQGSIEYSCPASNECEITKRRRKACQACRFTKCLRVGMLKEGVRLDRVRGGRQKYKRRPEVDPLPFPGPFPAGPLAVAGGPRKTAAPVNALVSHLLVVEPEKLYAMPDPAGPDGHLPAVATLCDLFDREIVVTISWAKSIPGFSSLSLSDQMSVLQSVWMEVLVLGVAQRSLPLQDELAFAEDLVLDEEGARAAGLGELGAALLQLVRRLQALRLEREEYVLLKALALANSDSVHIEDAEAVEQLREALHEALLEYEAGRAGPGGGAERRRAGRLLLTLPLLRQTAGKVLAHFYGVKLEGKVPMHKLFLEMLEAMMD

One test deals with Nuclear receptor subfamily 1 group I member 3 (Homo sapiens) (UniProt Q14994). Description: ATG_CAR_TRANS: Attagene TRANS-FACTORIAL HepG2 Assay for human Constitutive Androstane Receptor (CAR) (AID 2282969).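 Further: activators raise reporter mRNA above DMSO so AC50 marks induction.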 The note with it: HepG2 Attagene TRANS-FACTORIAL CAR reporter. A digest of the protocol: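 HepG2 cells transiently transfected with multiplexed GAL4-UAS reporter units expressing chimeric NR-Gal4 proteins; compound exposure 24 h. Reporter mRNA measured by RT-PCR, 6-FAM labelling, HpaI digestion and capillary electrophoresis; gain-of-signal fitted against DMSO baseline.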
Chain of Nuclear receptor subfamily 1 group I member 3 (Homo sapiens) (Q14994 whole entry, looked up, the tested form may be a part): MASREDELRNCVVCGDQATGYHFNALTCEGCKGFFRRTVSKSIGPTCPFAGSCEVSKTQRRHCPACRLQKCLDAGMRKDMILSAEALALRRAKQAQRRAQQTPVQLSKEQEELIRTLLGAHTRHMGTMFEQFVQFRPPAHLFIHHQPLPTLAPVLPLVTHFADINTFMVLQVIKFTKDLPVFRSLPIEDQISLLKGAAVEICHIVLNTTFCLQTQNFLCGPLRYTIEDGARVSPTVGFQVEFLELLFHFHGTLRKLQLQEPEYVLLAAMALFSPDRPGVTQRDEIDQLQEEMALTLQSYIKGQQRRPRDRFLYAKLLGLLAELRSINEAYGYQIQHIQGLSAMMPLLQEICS
For the compound `C=Cc1ccc(O)c(OC)c1`, the outcome was inactive.
For the compound `CCOC(C)=O`, the outcome was inactive.
Regarding `CCOC(=O)CN[C@@H](C(=O)N1CC[C@H]1C(=O)NCc1ccc(/C(N)=N/O)cc1)C1CCCCC1`, the outcome was inactive.
For `Cc1ccc(N=Nc2c(O)ccc3ccccc23)c(C)c1`, the call was inactive.
With `C=COC(=O)C(C)(C)CCCCCC`, the compound was called inactive.
On to `O=C(Nc1ccc(Cl)c(Cl)c1)c1cc(Cl)cc(Cl)c1O`, for which the compound was classed as inactive.
On the same count and under the same terms, as for `CCC(C)c1ccccc1O` (configuration not stated), the entry is “inactive”; as for `Cc1cc(C(=C2C=CC(=Nc3ccc(S(=O)(=O)O)cc3)C=C2)c2ccc(Nc3ccc(S(=O)(=O)O)cc3)cc2)cc(S(=O)(=O)O)c1N`, “inactive”.
`CCOCCOCC`: the compound was called inactive.
Regarding `C=CC(C)(CCC=C(C)C)OC(C)=O` (configuration not stated), the compound was called inactive.
Same read-out and setting: as for `c1cnc2c(c1)ccc1cccnc12`, the entry is “inactive”; as for `CCC(C)c1nccnc1OC` (configuration not stated), “inactive”; as for `CCCCCc1ccc(O)cc1`, “inactive”.
Still for that read-out and setting: as for `FC(F)(F)C(F)(F)C(F)(F)Br`, the entry is “inactive”.
Still for that read-out and setting: as for `CCCCCCCCC(C)=O`, the entry is “inactive”; as for `Cc1cc(=O)oc2cc(O)ccc12`, “inactive”.
For the compound `Clc1ccc(Nc2nnc(Cc3ccncc3)c3ccccc23)cc1`, the call was inactive.
Turning to `C=CC(=O)OCCC(F)(F)C(F)(F)C(F)(F)C(F)(F)C(F)(F)C(F)(F)F`, the result was inactive.
As for `Oc1cccc2c(O)cccc12`, the outcome was inactive.
Take `COc1cc(OC)nc(NC(=O)NS(=O)(=O)Nc2ccccc2C(=O)N(C)C)n1`: the compound was called inactive.
The same measure, in the same setting: as for `OCC(F)(F)C(F)(F)C(F)(F)C(F)(F)C(F)(F)C(F)(F)C(F)(F)C(F)(F)C(F)(F)C(F)(F)C(F)(F)F`, the entry is “inactive”.
Consider `CCC(=O)C=Cc1ccc(OC)cc1`, for which the call was inactive.
In the case of `NC(=NCCCCCCN=C(N)/N=C(\N)Nc1ccc(Cl)cc1)/N=C(\N)Nc1ccc(Cl)cc1`, the call was inactive.
With `COc1ccc(C#N)cc1`, the outcome was inactive.
Regarding `CC(C)(C)c1ccc(CCC=O)cc1`, the outcome was inactive.
The same measure, in the same setting: as for `COCN(COC)c1nc(N(COC)COC)nc(N(COC)COC)n1`, the entry is “inactive”; as for `Oc1cc2ccccc2cc1O`, “inactive”.
On the same count and under the same terms, as for `COc1cc([N+](=O)[O-])ccc1N`, the entry is “inactive”; as for `CC(=O)CC(C)C`, “inactive”.
Turning to `CC(C)C=O`, the outcome was inactive.
Still for that read-out and setting: as for `O=C(F)C(F)(F)C(F)(F)C(F)(F)C(=O)F`, the entry is “inactive”; as for `O=C1OC(=O)c2cc(-c3ccc4c(c3)C(=O)OC4=O)ccc21`, “inactive”.
For `CC[N+](CC)(CC)Cc1ccccc1`, the call was inactive.
Turning to `CCCCCCC(C)(C)C(=O)O`, the compound was classed as inactive.
For `CC(C)(C)C1CCCCC1O` (configuration not stated), the compound was classed as inactive.
For `FC(F)(F)N1C(F)(F)C(F)(F)OC(F)(F)C1(F)F`, the compound was called inactive.
Consider `CC1COCc2cc3c(cc21)C(C)(C)C(C)C3(C)C` (configuration not stated), for which the compound was classed as inactive.

For the next test, the target named is Estrogen receptor (Homo sapiens) (UniProt P03372). As to the kind of experiment: ATG_ERa_TRANS: Attagene TRANS-FACTORIAL HepG2 Assay for human Estrogen Receptor alpha (ERa) (AID 2282970). The note with it: HepG2 Attagene TRANS ERa GAL4 reporter, mRNA. The gist of the method: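 Transactivation via ERa-Gal4 chimera in HepG2; 24 hour incubation; reporter mRNA detected by fluorescence RT-PCR and capillary electrophoresis.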
Chain of Estrogen receptor (Homo sapiens) (P03372 whole entry, looked up, the tested form may be a part): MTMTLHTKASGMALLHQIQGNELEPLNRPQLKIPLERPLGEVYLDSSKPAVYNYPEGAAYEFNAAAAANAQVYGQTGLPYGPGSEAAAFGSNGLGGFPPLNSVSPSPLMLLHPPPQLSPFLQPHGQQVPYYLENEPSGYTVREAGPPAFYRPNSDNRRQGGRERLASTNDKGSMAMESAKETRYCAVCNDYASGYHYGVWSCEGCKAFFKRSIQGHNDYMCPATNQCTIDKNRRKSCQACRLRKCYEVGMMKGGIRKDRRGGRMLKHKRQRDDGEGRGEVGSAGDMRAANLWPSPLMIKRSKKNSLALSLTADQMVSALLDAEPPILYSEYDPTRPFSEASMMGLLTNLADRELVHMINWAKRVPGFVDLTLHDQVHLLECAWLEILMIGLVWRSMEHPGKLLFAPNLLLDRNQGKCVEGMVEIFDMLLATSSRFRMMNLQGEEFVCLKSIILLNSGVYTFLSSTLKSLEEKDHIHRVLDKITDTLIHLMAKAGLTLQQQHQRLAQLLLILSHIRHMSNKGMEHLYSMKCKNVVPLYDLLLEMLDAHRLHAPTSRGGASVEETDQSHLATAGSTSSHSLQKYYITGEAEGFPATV
For the compound `C=Cc1ccc(O)c(OC)c1`, the result was inactive.
Consider `CCOC(C)=O`, for which the compound was classed as inactive.
For `Cc1ccc(N=Nc2c(O)ccc3ccccc23)c(C)c1`, the AC50 was 6.5 µM (active).
On to `C=COC(=O)C(C)(C)CCCCCC`, for which the AC50 was 41 µM (active).
The same measure, in the same setting: as for `O=C(Nc1ccc(Cl)c(Cl)c1)c1cc(Cl)cc(Cl)c1O`, the figure is 6.62 µM (active).
For the compound `CCOCCOCC`, the call was inactive.
`C=CC(C)(CCC=C(C)C)OC(C)=O` (configuration not stated): the compound was called inactive.
For `CCCCCc1ccc(O)cc1`, the AC50 is 1.6 µM (active).
As to `FC(F)(F)C(F)(F)C(F)(F)Br`, the result was inactive.
On the same count and under the same terms, as for `CCCCCCCCC(C)=O`, the entry is “inactive”.
On to `Cc1cc(=O)oc2cc(O)ccc12`, for which the AC50 was 50.6 µM (active) and 53.8 µM (active).
For `Clc1ccc(Nc2nnc(Cc3ccncc3)c3ccccc23)cc1`, the outcome was inactive.
For `C=CC(=O)OCCC(F)(F)C(F)(F)C(F)(F)C(F)(F)C(F)(F)C(F)(F)F`, the AC50 was 12.8 µM (active).
Regarding `Oc1cccc2c(O)cccc12`, the AC50 was 11.1 µM (active).
`COc1cc(OC)nc(NC(=O)NS(=O)(=O)Nc2ccccc2C(=O)N(C)C)n1`: the outcome was inactive.
With `OCC(F)(F)C(F)(F)C(F)(F)C(F)(F)C(F)(F)C(F)(F)C(F)(F)C(F)(F)C(F)(F)C(F)(F)C(F)(F)F`, the half-maximal activity concentration (AC50) was 62.3 µM (active).
As for `NC(=NCCCCCCN=C(N)/N=C(\N)Nc1ccc(Cl)cc1)/N=C(\N)Nc1ccc(Cl)cc1`, the result was inactive.
`COc1ccc(C#N)cc1`: the result was inactive.
With `CC(C)(C)c1ccc(CCC=O)cc1`, the half-maximal activity concentration (AC50) was 74 µM (active).
Regarding `COCN(COC)c1nc(N(COC)COC)nc(N(COC)COC)n1`, the AC50 is 49.3 µM (active).
Consider `Oc1cc2ccccc2cc1O`, for which the call was inactive.
For the compound `O=C(F)C(F)(F)C(F)(F)C(F)(F)C(=O)F`, the outcome was inactive.
Regarding `O=C1OC(=O)c2cc(-c3ccc4c(c3)C(=O)OC4=O)ccc21`, the call was inactive.
As to `CCCCCCC(C)(C)C(=O)O`, the AC50 is 26.4 µM (active).
Consider `CC(C)(C)C1CCCCC1O` (configuration not stated), for which the compound was called inactive.
On the same count and under the same terms, as for `FC(F)(F)N1C(F)(F)C(F)(F)OC(F)(F)C1(F)F`, the entry is “inactive”.
Turning to `CC1COCc2cc3c(cc21)C(C)(C)C(C)C3(C)C` (configuration not stated), the concentration at half-maximal activity (AC50) is 11.8 µM (active).

Another test concerns the target Steroid hormone receptor ERR1 (Homo sapiens) (UniProt P11474). As to the kind of experiment: ATG_ERRa_TRANS: Attagene TRANS-FACTORIAL HepG2 Assay for human Estrogen-Related Receptor alpha (ERRa) (AID 2282971). Particulars: HepG2 Attagene TRANS reporter, ERRa transactivation. A digest of the protocol:
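HepG2 cells were transiently transfected with multiple GAL4-UAS reporter units, then dosed with compound for 24 h. Total RNA was reverse-transcribed, reporter cDNA PCR-amplified and fluorescently labelled, and fragments resolved by capillary electrophoresis; induction was compared with DMSO.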
Regarding `CCOC(=O)CN[C@@H](C(=O)N1CC[C@H]1C(=O)NCc1ccc(/C(N)=N/O)cc1)C1CCCCC1`, the outcome was inactive.
Consider `Cc1cc(C(=C2C=CC(=Nc3ccc(S(=O)(=O)O)cc3)C=C2)c2ccc(Nc3ccc(S(=O)(=O)O)cc3)cc2)cc(S(=O)(=O)O)c1N`, for which the outcome was inactive.
As for `c1cnc2c(c1)ccc1cccnc12`, the compound was called inactive.
In the case of `CCC(C)c1nccnc1OC` (configuration not stated), the call was inactive.
Regarding `CCC(=O)C=Cc1ccc(OC)cc1`, the compound was classed as inactive.
Regarding `CC(=O)CC(C)C`, the result was inactive.
For `CC(C)C=O`, the result was inactive.
Regarding `CC[N+](CC)(CC)Cc1ccccc1`, the call was inactive.

These data come from PubChem BioAssay (EPA / NIEHS).
